± gives the standard deviation.
Assays:
Streptococcus suis HE06 = assay: percent growth relative to DMSO control; higher = less growth inhibition; conditions: 10 µM; incubation time 18 h
Method: (§1)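 CLSI broth microdilution: 5x10^4 CFU of Streptococcus suis (strain P1/7 or HE06) incubated with 10 µM Pathogen Box compound in cation-adjusted Mueller Hinton broth, 37 °C, 5% CO2, 18 h. Growth read as OD600 and expressed as percent of the DMSO-treated control (100%); mean ± SD of three independent experiments.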

Streptococcus suis P1/7 = assay: as above; conditions: 10 µM; incubation time 18 h
Method: as §1

SMILES	percent growth (Streptococcus suis HE06) [%]	percent growth (Streptococcus suis P1/7) [%]
Cn1ccnc1CNCCS(=O)(=O)c1cccc(Nc2ccc(-c3cccc(F)c3)cn2)c1	91.4 ± 14	35 ± 38
COc1cccc2c(C)nc(N=C(N)N)nc12	57.7 ± 22	66.8 ± 52
Cc1cc(C)c2cc(C(=O)NC3CCCCCCC3)[nH]c2c1	90.5 ± 14	90.1 ± 32
Cc1cnc(CCNC(=O)c2cc(-c3ccc(Cl)cc3)cs2)[nH]1	80.7 ± 6.9	77.5 ± 18
CN1CCC(NCc2cccc(-c3ccc(S(=O)(=O)NCc4ccccc4)cc3)c2)CC1	94.9 ± 28	70.3 ± 11
Brc1cncc(-c2cc(NCCCn3ccnc3)nc(-c3ccccc3)n2)c1	46.7 ± 37	43.7 ± 51
Cc1cc(C)cc(COc2ccc3c(C)c(CCC(=O)O)c(=O)oc3c2C)c1	39.9 ± 40	35.3 ± 14
COc1ccc(C2=NCCN2)cc1-c1cn(-c2cccc(C3=NCCN3)c2)nn1	99.9 ± 10	87.9 ± 21
COc1ccc(-c2cnc3cnc(-c4cccc(OC(C)C)c4)cn23)cc1	59 ± 50	25.7 ± 45
Cc1cnc(N2CCN[C@@H](Cc3ccccc3)C2)nc1Oc1ccc(-n2ccnc2)cc1	98.9 ± 9.1	109 ± 29
CC1CS(=O)(=O)CCN1/N=C/c1ccc([N+](=O)[O-])o1 (centres undefined)	85.9 ± 6.6	85.1 ± 16
Cc1ccc2oc(-c3cc(NC(=O)Cc4ccccc4)ccc3Cl)nc2c1	93.1 ± 13	78.5 ± 4
Cc1[nH]c2ccccc2c1C(c1cccs1)N1CCN(C)CC1 (centres undefined)	49 ± 25	86.1 ± 38
O=C(Nc1ccc(F)c(-c2nc3cc(-c4ccccc4)cnc3[nH]2)c1)N1CCCC1	99.7 ± 36	83.7 ± 5.5
O=C(C(Cc1c[nH]c2ccccc12)NS(=O)(=O)c1ccc(Cl)cc1)N1CCCCC1 (centres undefined)	89.3 ± 4.7	120 ± 43
O=C(Nc1ccnc(-c2cccnc2)n1)c1cc(C(F)(F)F)cc(C(F)(F)F)c1	78.2 ± 14	123 ± 50
COc1cc2ncnc(NC3CCN(Cc4ccccc4)CC3)c2cc1OC	103 ± 27	122 ± 11
CC1=Nc2ccc(Cl)cc2C(O)(c2ccc(C)cc2)N1CCN1CCCCC1 (centres undefined)	98.9 ± 32	91 ± 28
CC(C)n1nc(-c2cc3c(Cl)cccc3[nH]2)c2c(N)ncnc21	112 ± 45	74.2 ± 5.9
COc1ccc(S(=O)(=O)Nc2ccc(CN3CCN(C(=O)c4cccc(C#N)c4)CC3)cc2)cc1	103 ± 16	118 ± 47
COc1ccc(Oc2ccc([C@@H](C)N(C)c3ncc4c(N)nc(N)nc4n3)cc2)cc1	104 ± 32	83.9 ± 75
CS(=O)(=O)c1ccccc1C(=O)N(Cc1ccccc1)c1ccccc1	115 ± 7.9	107 ± 33
COc1cc(NC(C)CCCN)c2ncccc2c1 (centres undefined)	90.6 ± 4	127 ± 60
COc1cccc(-c2cc3c(Nc4cccnc4)nccc3[nH]2)c1	226 ± 230	83.9 ± 23
CCCNC(=O)N1CCC2(CC1)CC(=O)c1cc(C)ccc1O2	87.9 ± 23	61.5 ± 9.9
CS(=O)(=O)N1CCC(CCn2nc(Cc3cccc4ccccc34)c3c(N)ncnc32)CC1	90.3 ± 15	100 ± 38
O=C(NC1CC1)c1ccc(CSCc2ccccc2Cl)o1	83.2 ± 21	65.8 ± 24

Reference: the supplement of paper PMC7866885, “A novel bicyclic 2,4-diaminopyrimidine inhibitor of Streptococcus suis dihydrofolate reductase” (PeerJ, 2021)
